Laboratory results taken from PubChem BioAssay AID1159580 (chemical genetic matrix, 2015).
“And” between values parts separate entries of the source, which are not always exact repeats. Equal entries are not always repeated. The campaign covered roughly 5,500 compounds. About 2,000 (36%) were called active. Another 18% or so got no clear call; they are omitted. No stated cut-off is given here; in the data, active means normalized growth mostly below about 0.91 (no sharp cut-off); inconclusive means no clear call, values can overlap the other calls; inactive means mostly above about 0.92. Some of the results follow.

Experiment: chemical genetic growth profiling, strain panel (AID 1159580);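 further: tested at 20 µM; growth read once vehicle control cultures reached saturation at 30 °C; 1 = growth at the plate median or of vehicle wells; lower values mean less growth of the strain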
Settings: S. cerevisiae deletion strains, growth OD

Measured: normalized growth

C/C=C/CC(C)C(O)C1C(=O)NC(CC)C(=O)N(C)CC(=O)N(C)C(CC(C)C)C(=O)NC(C(C)C)C(=O)N(C)C(CC(C)C)C(=O)NC(C)C(=O)NC(C)C(=O)N(C)C(CC(C)C)C(=O)N(C)C(CC(C)C)C(=O)N(C)C(C(C)C)C(=O)N1C (stereo not given)
active: locus YDL185W, strain tfp1, active compounds read low 0.358 | locus YDR137W, strain rgp1, active compounds read low 0.637
inactive: locus YAL013W, strain DEP1, active compounds read low 0.998 | locus YAL021C, strain ccr4, active compounds read low 1.02 | locus YAL026C, strain drs2, active compounds read low 1 | locus YAL030W, strain snc1, active compounds read low 1.02 | locus YAL040C, strain CLN3, active compounds read low 1.04 | locus YBL061C, strain skt5, active compounds read low 1.01 | locus YBR009C, strain hhf1, active compounds read low 1.01 | locus YBR021W, strain FUR4, active compounds read low 1.02 | locus YBR023C, strain chs3, active compounds read low 1.01 | locus YBR171W, strain sec66, active compounds read low 1.01 | locus YBR229C, strain ROT2, active compounds read low 0.972 | locus YBR231C, strain swc5, active compounds read low 1.02 | locus YBR279W, strain paf1, active compounds read low 1.02 | locus YCL011C, strain gbp2, active compounds read low 1.01 | locus YCL016C, strain dcc1, active compounds read low 0.996 | locus YCL029C, strain bik1, active compounds read low 1.01 | locus YCL061C, strain MRC1 (second series), active compounds read low 0.983 | locus YCL061C, strain MRC1, active compounds read low 1.02 | locus YCL069W, strain vba3, active compounds read low 1.02 | locus YCR088W, strain abp1, active compounds read low 1.02 | locus YDL005C, strain med2, active compounds read low 1.01 | locus YDL035C, strain GPR1, active compounds read low 0.979 | locus YDL040C, strain nat1, active compounds read low 1.01 | locus YDL074C, strain BRE1, active compounds read low 0.937 | locus YDL101C, strain DUN1, active compounds read low 0.988 | locus YDL134C, strain PPH21, active compounds read low 0.983 | locus YDL192W, strain arf1, active compounds read low 1 | locus YDR001C, strain nth1, active compounds read low 1.01 | locus YDR069C, strain doa4, active compounds read low 1.03 | locus YDR101C, strain arx1, active compounds read low 1.02 | locus YDR150W, strain NUM1, active compounds read low 0.996 | locus YDR159W, strain sac3, active compounds read low 0.993 | locus YDR162C, strain NBP2, active compounds read low 0.952 | locus YDR195W, strain ref2 1.01 | locus YDR297W, strain sur2, active compounds read low 1.02 | locus YDR318W, strain mcm21, active compounds read low 1.03 | locus YDR334W, strain swr1, active compounds read low 1.02 | locus YDR335W, strain msn5, active compounds read low 1.02 | locus YDR388W, active compounds read low 1.03 | locus YDR392W, strain spt3, active compounds read low 0.873 | locus YDR502C, strain sam2, active compounds read low 1.01 | locus YEL003W, strain gim4, active compounds read low 1.02 | locus YEL037C, strain rad23, active compounds read low 1.06 | locus YEL061C, strain CIN8 (second series), active compounds read low 1 | locus YEL061C, strain CIN8, active compounds read low 0.996 | locus YER002W, strain NOP16, active compounds read low 0.966 | locus YER015W, strain faa2, active compounds read low 1.02 | locus YER016W, strain bim1, active compounds read low 1.02 | locus YER110C, active compounds read low 1.02 | locus YER111C, strain swi4, active compounds read low 0.99 | locus YER155C, strain BEM2 (second series), active compounds read low 0.952 | locus YER155C, strain BEM2, active compounds read low 1.03 | locus YER167W, strain BCK2, active compounds read low 1.03 | locus YFR010W, strain ubp6, active compounds read low 1 | locus YGL078C, strain dbp3, active compounds read low 1.02 | locus YGL086W, strain mad1, active compounds read low 1.02 | locus YGL167C, strain pmr1, active compounds read low 1.03 | locus YGL173C, strain kem1, active compounds read low 1.02 | locus YGL227W, strain vid30, active compounds read low 1.02 | locus YGL240W, strain doc1, active compounds read low 0.978 | locus YGL248W, strain PDE1, active compounds read low 0.985 | locus YGL253W, strain hxk2, active compounds read low 1.02 | locus YGR078C, strain PAC10, active compounds read low 0.964 and 1.01 | locus YGR135W, strain pre9, active compounds read low 0.991 | locus YGR229C, strain SMI1, active compounds read low 0.937 and 1.01 | locus YGR252W, strain gcn5, active compounds read low 0.913 | locus YHR013C, strain ard1, active compounds read low 1.03 | locus YHR027C, strain rpn1, active compounds read low 1.03 | locus YHR030C, strain SLT2, active compounds read low 1.02 and 0.977 | locus YHR079C, strain IRE1 (second series), active compounds read low 1.03 | locus YHR079C, strain IRE1, active compounds read low 0.991 | locus YHR094C, strain hxt1, active compounds read low 1.02 | locus YHR129C, strain ARP1, active compounds read low 1.01 | locus YHR142W, strain chs7, active compounds read low 1.02 | locus YHR200W, strain rpn10, active compounds read low 1.02 | locus YIL066C, strain RNR3, active compounds read low 0.986 | locus YIL073C, strain SPO22, active compounds read low 1.02 | locus YIL125W, strain kgd1, active compounds read low 1 | locus YIR030C, strain dcg1, active compounds read low 1.02 | locus YJL092W, strain hpr5, active compounds read low 1.02 | locus YJL095W, strain BCK1 (second series), active compounds read low 1.03 | locus YJL095W, strain BCK1, active compounds read low 0.908 and 0.989 | locus YJL115W, strain asf1, active compounds read low 1.02 | locus YJL129C, strain trk1, active compounds read low 1.08 | locus YJL134W, strain LCB3, active compounds read low 1 | locus YJL154C, strain vps35, active compounds read low 1.01 | locus YJL164C, strain tpk1, active compounds read low 1.04 | locus YJL166W, strain qcr8, active compounds read low 1.02 | locus YJL168C, strain set2, active compounds read low 1.03 | locus YJL187C, strain SWE1 (second series), active compounds read low 0.968 | locus YJL187C, strain SWE1, active compounds read low 1.02 | locus YJR043C, strain POL32, active compounds read low 1 | locus YJR066W, strain TOR1, active compounds read low 0.959
